# Shiga toxin inh: A qHTS for Small Molecule Inhibitors of Shiga Toxin; Vero cells, Shiga toxin protein synthesis inhibition reporter; inhibition, % at 38.7 µM; 9.2% of 290,000 active; AID 2315, 2010; in the data active means inhibition mostly above about 28%, no sharp cut-off; inactive means mostly below about 43%
# Pf growth 96h: Primary qHTS for delayed death inhibitors of the malarial parasite plastid, 96 hour incubation; AID 504834, 2011; 6.9% of 320,000 active; P. falciparum luciferase reporter growth, 96 h; Potency, µM (top dose mostly 28.7 µM), usual class: inhibitors
#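 Erythrocytes infected with luciferase-expressing P. falciparum were dispensed at 2% hematocrit and 0.05% parasitemia (final), then incubated with compounds 96 hours at 37 C in 5% CO2. Luminescence after detection reagent addition reported growth.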
# Pf growth 48h: Primary qHTS for delayed death inhibitors of the malarial parasite plastid, 48 hour incubation; P. falciparum luciferase growth in erythrocytes, 48 h; Potency, µM (top dose mostly 28.7 µM), hits mostly inhibitors; 5.9% of 310,000 active; AID 504832, 2011
#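 Read-out is firefly luciferase luminescence from an integrated reporter in P. falciparum, so falling signal marks reduced parasite growth. Infected erythrocytes were at 2% hematocrit and 0.1% parasitemia (final) in Albumax-supplemented RPMI 1640.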
# HCV inhibitor: qHTS Assay for Inhibitors of Hepatitis C Virus (HCV). Huh7.5.1 HCVcc-Cre infection, luciferase reporter, 44 h. Potency, µM (titrated, usually from 41.8 µM), actives largely listed as inhibitors. 3.4% of 340,000 active. AID 651820, 2012
#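 Seed cells (1,000/well) for 4 h; treat with compound and infect with HCVcc-Cre, moi about 0.5. Incubate 44 h, then detect luciferase activity.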
# HCMV antiviral: qHTS Assay for inhibitors of the human cytomegalovirus (HCMV); HFF cells, HCMV-luciferase reporter, 72 h; hits give low values; activity change, negative = inhibition, % at 57.5 µM; 4.5% of 410,000 active; in the data active means activity change below about -60%; inconclusive means no clear call, values can overlap the other calls; inactive means above about -39%
#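 After 16 h attachment at 37C, HFF cells received test compound and HCMV-luciferase (1 PFU/cell); reporter luminescence read 72 h later, data normalized against buffer-only and known inhibitor Salinomycin.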
# CHX counter: Cycloheximide Counterscreen for Small Molecule Inhibitors of Shiga Toxin. cell reporter, cycloheximide protein synthesis inhibition counterscreen. max response, %. 12% of 300,000 active. AID 2314, 2010; in the data active means max response mostly above about 13%, no sharp cut-off; inactive means mostly below about 14%; further: read at 38.3 µM for the half of the compounds with a filed dose
# Hits are given with their value; – = inactive; ? = inconclusive; · = no result given; [ ] = another dose, or the depositor's remark. In the library only some 21% were active in any assay of this set; here they are far more common. Unless noted, the call rests on the fitted dose curve; in most records, active means well fitted inhibition curve with a large enough effect; inconclusive means small, poorly fitted or top-dose-only effect, or another doubt; inactive means no such curve, though single readings can be large or run the other way.
SMILES,Shiga toxin inh,Pf growth 96h,Pf growth 48h,HCV inhibitor,HCMV antiviral,CHX counter
COc1ccc(/C(C)=N/OCC(=O)Nc2nc3ccccc3s2)cc1,–,–,–,–,?,12
O=C(Nc1ccc(Cl)cc1)c1ccc(CN2CCc3ccccc3C2)cc1,–,?,–,1.6µM,–,–
Cc1ccc(C)c(OCCCC(=O)N2CCOCC2)c1,44.2,–,–,–,–,27.3
CCOC(=O)c1ccc2c(c1)C1C=CCC1C(C(=O)OCC)N2 (configuration not stated),·,–,12µM,?,–,–
COc1ccc(Cl)cc1NC(=O)c1nnn(CC(=O)Nc2ccc(C)c(C)c2)c1N,–,?,–,–,–,–
O=c1[nH]c(=O)n(Cc2ccco2)c2c1C(C(F)(F)F)(C(F)(F)F)N=C(C1CCCCC1)N2,–,–,–,–,–,–
CCC(C)(C)n1nnnc1C(c1ccc(C)cc1)N(Cc1ccco1)Cc1cccs1 (configuration not stated),–,·,4.7µM,?,–,–
Cc1c(C(=O)Nc2nccs2)oc2c(Cl)cccc12,·,?,?,–,–,·
CCCCCC1CCC(c2n[nH]c(=S)n2C)CC1 (configuration not stated),–,5.86µM,?,–,-82.3,–
O=C(Cc1cccs1)NCc1ccccc1Br,63,?,–,–,–,36
COc1ccc(CN2C(=O)C(n3c(C)ccc3C)c3cc(OC)ccc32)cc1 (configuration not stated),·,·,·,·,–,·
OCCC1CN(Cc2cnc(-c3ccccc3)s2)CCN1C1CCCCC1 (configuration not stated),–,?,–,–,?,–
CC(C)Sc1oc(-c2ccco2)nc1S(=O)(=O)c1ccc(F)cc1,–,15µM,?,–,?,–
COc1ccc(C(=O)/C=C2/c3ccccc3CC(C)(C)N2C)cc1OC,–,11.7µM,–,–,–,–
CCOC(=O)c1cccc(NC(=O)c2cc3c(=O)n(Cc4cccnc4)ccc3nc2C)c1,·,·,·,·,–,·
Oc1ccc(/C=N/n2c3ccccc3c3ccccc32)cc1,–,–,·,10µM,–,–
Cc1[nH]c2ccccc2c1/C=C(\C#N)C(=O)NCc1ccccc1,–,–,–,?,–,–
CC(=O)Nc1cc2c(cc1NC(=O)Cn1nc(-c3ccccc3)ccc1=O)OCCO2,–,–,–,–,–,–
Cc1ccccc1-c1noc(-c2cccnc2N(C)Cc2ccc(Cl)cc2)n1,·,·,·,·,–,·
O=C(O)CSc1c(Cl)c(=O)oc2ccc(Cl)cc12,·,·,·,·,–,·
O=C(NCCc1nc2ccc(Cl)cc2[nH]1)C1CCC(=O)N(Cc2cccc(F)c2)C1 (configuration not stated),–,–,–,–,–,–
O=C(c1ccc2c(=O)n3c(nc2c1)CCCCC3)N1CCN(c2ccccc2F)CC1,–,?,–,–,–,–
CC(=O)c1ccc(NC(=S)N2CCCC(C(F)(F)F)C2)cc1 (configuration not stated),–,–,–,–,–,–
COCc1nc2oc3ccc(C)cc3c(=O)c2cc1C(=O)OC,–,–,–,–,-71,23
Cn1c(-c2ccc(S(=O)(=O)N3CCCC3)cc2)csc1=Nc1ccc(Cl)c(Cl)c1,·,·,·,·,-62,·
SMILES,Shiga toxin inh,Pf growth 96h,Pf growth 48h,HCV inhibitor,HCMV antiviral,CHX counter
COc1cc(Br)cc(/C=C/c2ccc3cccc(O)c3n2)c1OC,–,–,?,–,–,–
COc1ccc(NC(=O)CNC(=O)c2nn(-c3ccc(OC)c(Cl)c3)c(=O)c3ccccc23)c(OC)c1,–,–,9.28µM,?,–,–
Cc1cccc(OCC(=O)Nc2ccc3nc(Nc4cccc(Cl)c4)cc(C)c3c2)c1,·,·,·,·,-63,·
Cc1ccc(OCCSc2nnc(-c3cccs3)o2)cc1Cl,·,·,·,·,–,·
Cn1cc(/C=C2/SC(=O)N(c3ccccc3)C2=O)c2ccccc21,–,–,–,–,–,25
O=C(C1CCN(S(=O)(=O)c2cccc3nsnc23)CC1)N1CCN(c2ccccc2F)CC1,–,2.6µM,–,–,–,–
Cc1nnc(-c2ccccc2)o1,–,–,–,–,–,–
COc1ccc(-c2nn(C)c3sc(C(=O)Nc4cccc(F)c4)cc23)cc1OC,·,·,·,·,-85,·

# Source: PubChem
